# The list is not random: actives were taken first. Their share in the collection is about 9.2%.
# Rab9 prom act = Rab9 promoter activation; 2.8% of 320,000 active; Huh7 Rab9 promoter-luciferase reporter, luminescence, 24 h; Potency, µM (top dose mostly 9.22 µM), inactives show at the top dose activation, negative = inhibition, actives largely listed as activators; AID 485297; note: % of control where 0% means no effect; nearly all actives have a fitted effect of over 60% in size
#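 Promoter activation is measured as luciferase luminescence in Huh7 cells stably transfected with a Rab9 promoter–luciferase construct, following 24 h compound exposure at 37 °C and 10 min reagent incubation at ambient temperature.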
# ELG1 genotoxic = inducers of genotoxicity in HEK293T ELG1-luciferase cells | HEK293T ELG1-luciferase reporter, luminescence, 16 h | Potency, µM (doses to about 46 µM), for inactives: at the highest dose activity change, positive = activation, most hits filed as activators | 1.3% of 330,000 active | AID 504466; note: % of control where 0% means no effect; nearly all actives have a fitted effect of over 60% in size
#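 DMSO vehicle served as control against compound-treated ELG1-luciferase HEK293T cells; exposure lasted 16 hr at 37 °C and 5% CO2, followed by ONE-Glo luminescence detection after 30 min.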
# FLuc counter = inhibits or activates purified firefly luciferase, miR-21 counter-screen; purified FLuc, Km substrates, luminescence inhibition; Potency, µM (highest dose often 57.5 µM), without a hit: at the top dose activity change, negative = inhibition, most hits filed as inhibitors; 6.9% of 360,000 active; P08659;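 note: plate controls were vehicle for no effect and reference inhibitor for full effect; nearly all actives have a fitted effect of over 55% in size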
# Target sequence (P08659 whole entry, looked up): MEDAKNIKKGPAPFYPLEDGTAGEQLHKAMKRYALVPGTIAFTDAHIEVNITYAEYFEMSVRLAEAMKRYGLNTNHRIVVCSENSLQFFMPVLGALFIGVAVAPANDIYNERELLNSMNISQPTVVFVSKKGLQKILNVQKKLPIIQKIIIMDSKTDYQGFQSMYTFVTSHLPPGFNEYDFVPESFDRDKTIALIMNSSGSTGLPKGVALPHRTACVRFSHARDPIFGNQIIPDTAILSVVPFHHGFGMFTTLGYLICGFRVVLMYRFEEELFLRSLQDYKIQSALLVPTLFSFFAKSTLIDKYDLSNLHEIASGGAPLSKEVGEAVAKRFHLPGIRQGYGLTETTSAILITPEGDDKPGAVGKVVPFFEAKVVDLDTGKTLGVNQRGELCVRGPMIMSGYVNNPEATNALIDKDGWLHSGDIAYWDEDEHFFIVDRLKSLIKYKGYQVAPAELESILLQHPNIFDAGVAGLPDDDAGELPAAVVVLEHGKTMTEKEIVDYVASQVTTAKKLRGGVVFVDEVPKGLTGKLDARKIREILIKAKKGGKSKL
#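 Biochemical qHTS of compounds, final roughly 60 µM downward over six points, against 10 nM purified firefly luciferase using Km concentrations of substrates (10 uM D-luciferin, 10 uM ATP) in Tris acetate pH 7.5 buffer; luminescence output.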
# SMN2 splice enh = increases expression of the SMN2 splice variant | HEK293 SMN2-luciferase splicing reporter, luminescence, 30-36 h | Potency, µM (top dose mostly 46.1 µM), for inactives: at the highest dose activity change, positive = activation, actives largely listed as activators | 2.8% of 210,000 active | AID 1458; note: % of control where 0% means no effect; nearly all actives have a fitted effect of over 55% in size
#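 HEK293 cells carry an SMN2 […]–luciferase reporter in which exon 7 inclusion puts luciferase in frame. Cells were plated 10-12 h before compound addition, then incubated 30-36 h at 37C. ONE-Glo luminescence was read; sodium butyrate at 4.5 mM final served as control.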
# ELG1 repair inh = ELG1-dependent DNA repair inhibition; Potency, µM (series often up to 46.1 µM), inactives show at the top dose activity change, negative = inhibition, most hits filed as inhibitors; HEK293T ELG1-luciferase reporter, luminescence, 16 h; DNA damage induced by 5-fluorouridine; 2.3% of 330,000 active; note: % is set by controls: 0 for no effect and ±100 for the full control effect; nearly all actives have a fitted effect of over 55% in size
#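 Reporter activity after DNA damage by 5-fluorouridine is monitored. Compound-treated cells incubate 16 hr at 37 °C, then ONE-Glo is added for 30 min before luminescence reading.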
# NPC1 promoter act = NPC1 promoter activation; Huh7 NPC1 promoter luciferase reporter, 24 h; Potency, µM (series often up to 9.22 µM), for inactives: at the highest dose activation, usual class: activators; 2.4% of 320,000 active; note: % of control where 0% means no effect; nearly all actives have a fitted effect of over 60% in size
#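 NPC1 promoter–luciferase Huh7 cells; 24 h compound; luminescence.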
# An asterisk follows results filed as active; ? = inconclusive; · = not tested or not shown; [ ] = remark or other dose. Calls come from the whole dose curve; as a rule, active = well fitted curve in the direction sought with a large enough effect; inconclusive = small, poorly fitted or top-dose-only effect, or another doubt; inactive = no such curve, though single readings can be large; an effect the other way counts as inactive or inconclusive. Potency is the fitted concentration of half-maximal effect.
SMILES,Rab9 prom act,ELG1 genotoxic,FLuc counter,SMN2 splice enh,ELG1 repair inh,NPC1 promoter act
C/C(=N\NC(=O)COc1ccccc1-c1ccccc1)c1ccccn1,-24.2%,?,-5.7%,-58.3%,?,-17.0%
O=C(CCCN1C(=O)c2cccc3cccc(c23)C1=O)N1CCN(c2ccccc2O)CC1,-2.7%,-10.4%,2.3%,-8.2%,10.3µM*,4.4%
CC(C)(C)c1ccc(OCc2ccc(C(=O)N/N=C/c3ccc([N+](=O)[O-])cc3)o2)cc1,?,1.9%,?,20.3%,26.9%,1.58µM*
Cc1ccc(O)c(-c2cc(-c3ccccc3F)[nH]n2)c1,-0.3%,11.2µM*,13.5µM*,11.2µM*,?,-1.6%
COC(=O)Cn1cnc2c(nnn2-c2ccc(OC)cc2)c1=O,-4.4%[1.84 µM],1.0%,5.7%,·,-0.5%,-2.2%
O=C(/C=C/c1ccc(Cl)cc1)NC(=S)Nc1ccccc1C(=O)O,-0.8%,-0.1%,?,·,-2.5%,-3.2%
Cc1ccc(S(=O)(=O)N2CCOCC2)cc1NC(=O)COC(=O)CCOc1ccc(C(C)(C)C)cc1,-8.7%,3.6%,3.79µM*,·,14.6%,-0.2%
COc1ccc(NC(=O)CN(C)C(=O)c2ccc(-c3ccccc3Cl)o2)cc1,0.1%,12.4%,23.9µM*,·,9.8%,-1.2%
COc1ccc(/C(N)=N/OC(=O)Cc2ccc(C)cc2)cc1,24.2%,15.9%,?,11.8%,?,13.5%
Cc1cc(C)nc(N=Nc2c(O)n(Cc3ccc(Cl)cc3)c3ccccc23)n1,-2.3%,0.2%,?,3.0%,23.1µM*,-0.1%
COc1ccc(Nc2nc3ccccc3nc2NS(=O)(=O)c2ccc(Cl)cc2)cc1OC,·,·,6.75µM*,-7.2%,·,·
CCCn1c(N)c(C(=O)CSc2nc3ccccc3s2)c(=O)[nH]c1=O,15.7%,-12.3%,-3.2%,12.6µM*,?,8.7%
O=C(Nc1ccc(F)cc1)Nc1ccc(N2CCOCC2)c2nonc12,2.24µM*,?,?,?,?,?
Cn1c(N)c(C(=O)/C=C/c2ccccc2)c(=O)[nH]c1=O,?,?,16.9µM*,·,?,?
CCOc1ccc2nc(NC(=O)CS(=O)(=O)c3ccc(Cl)cc3)sc2c1,·,·,-2.8%,·,·,·
COCCn1ccc2c(OCC(=O)Nc3ccccc3OC)cccc2c1=O,-0.4%,-4.3%,-9.4%,·,?,-6.4%
O=C(Nc1ccc2c(c1)OCCO2)c1cc(F)c(F)cc1Cl,2.51µM*,?,12µM*,·,?,2.24µM*
Cc1ccc(Cc2nc3ccccc3nc2SCC(=O)N2CCCCC2C)cc1 (stereo not drawn),·,·,-16.5%,·,·,·
CNC(=S)N/N=C/c1c(C)nn(-c2ccccc2)c1Cl,28.9%,?,?,?,?,11.6%
Cc1ccc(-c2cc(C(=O)N(C)CC(=O)Nc3ccccc3Br)c3ccccc3n2)o1,-1.1%,-4.4%,?,·,5.17µM*,11.1%
Cc1ccc2c(c1)C=CC(C#N)N2C(=O)c1ccccc1 (stereo not drawn),-17.8%,8.9%,-6.6%,6.31µM*,1.0%,-17.1%
COc1ccc(-n2cc(CN(C)CCO)c(-c3cccc(F)c3)n2)cc1,0.631µM*,?,2.13µM*,·,?,0.447µM*
COc1cc(NC(=O)c2cccnc2Sc2ccc(Cl)cc2)cc(OC)c1OC,-6.3%,-4.5%,3.0%,-33.6%,8.2µM*,-1.3%
COc1cccc(C2=NOC(C(=O)Nc3cc(OC)c(OC)c(OC)c3)C2)c1 (stereo not drawn),12.2%,-6.1%,1.7%,-21.4%,18.4µM*,-4.2%
COc1ccc(CC(=O)Nc2ccc3nc(N4CCCCC4)cc(C)c3c2)cc1,·,·,-17.2%,-8.7%,·,·
SMILES,Rab9 prom act,ELG1 genotoxic,FLuc counter,SMN2 splice enh,ELG1 repair inh,NPC1 promoter act
Cc1ccc(Nc2nc3nonc3nc2Nc2cccc(C(F)(F)F)c2)cc1Cl,·,·,-12.1%,-55.3%,·,·
CC(C)(C)c1cc(NCCCn2ccnc2)n2ncc(-c3ccc(Cl)cc3)c2n1,29.2%,-4.2%,26.9µM*,5.9%,?,21.9%
CCN(CC)C(=O)[C@H]1C[C@H](CC(=O)NCCCOC)C(=O)N2CCc3c([nH]c4cc(-c5ccco5)ccc34)[C@]12C,·,-1.0%,·,·,-25.3%,·
Cc1cc(-n2c(C)cc(C(=O)COc3ccc(F)c(F)c3)c2C)no1,?,8.9%,16.9µM*,·,12.8%,28.3%
FC(F)(F)c1ccccc1NC(=S)N1CCCC1,3.0%,1.7%,0.2%,·,-5.2%,-2.7%
CCOC(=O)c1c(C)[nH]c(C(=O)OCC(=O)N2CCc3ccccc32)c1C,1.6%,1.4%,0.3%,7.9%,19.0%,11.1%
COc1ccc(CN2C(=O)C(NC(=O)c3ccccc3C)(C(F)(F)F)N=C2c2ccccc2)cc1 (stereo not drawn),·,·,-1.0%,?,·,·
CCC(=O)NCCc1nc2cc(NC(=O)c3ccccc3OC)ccc2n1C,28.8%,?,21.3µM*,·,?,23.3%
COC(=O)c1c(NC(=O)CN2CCOCC2)sc2c1CCC(C)C2 (stereo not drawn),23.4%,18.9%,12µM*,-4.8%,?,8.3%
COCCNC(=O)C(=O)Nc1ccc(Br)cc1,?,?,?,11.2µM*,?,?
CC1CCCCC12NC(=O)N(CC(=O)NC(=O)Nc1ccc3c(c1)OCCO3)C2=O (stereo not drawn),3.55µM*,?,10.7µM*,12.6µM*,?,2.82µM*
Cn1c(-c2ccc(C=O)s2)nc2ccccc21,1.0%,14.6µM*,?,25.1%,?,-1.9%
COc1ccc(N=C2C(=O)Nc3ccc(C)c(Br)c32)cc1,-6.8%,3.5%,8.49µM*,·,6.9%,-3.9%
COc1ccc(OC)c(/C=C/C(=O)N(C)CC(=O)Nc2ccc(N3CCOCC3)cc2)c1,-1.9%,3.1%,?,·,-28.2%,3.0%
CCOC(=O)c1c(C)[nH]c(C)c1S(=O)(=O)NCC(=O)NCc1cccc(Br)c1,·,·,3.0%,·,·,·
Cc1cc2ccc3ccccc3c2cc1CN(C)C,23.8%,5.7%,7.57µM*,·,?,10.4%
CCCS(=O)(=O)Nc1cccc(-c2cn3ccc(C)cc3n2)c1,·,·,12µM*,12.6µM*,·,·
NC(=O)C1CCN(C(=O)c2ccc3c(c2)N(Cc2cccc(Cl)c2)C(=O)c2ccccc2S3=O)CC1 (stereo not drawn),·,·,3.2%,·,·,·
CC1=CC2=NC(=O)/C(=C\c3cc(C)n(-c4ccccc4F)c3C)C(=N)N2O1,-4.0%,-1.9%,6.01µM*,-6.2%[1.84 µM],-25.3%,-0.6%
COc1ccc2nc(NC(=O)Nc3cccc4ccccc34)sc2c1,?,16.1%,?,?,?,22.1%
CCCCn1c(N)c(N(C)C(=O)c2cn(-c3ccccc3)nc2-c2ccccc2)c(=O)[nH]c1=O,-4.0%,-0.2%,-1.0%,·,13.1%,-1.5%

# Screening data from PubChem.
